37 compounds from PubChem BioAssay AID651640 (Broad Institute, 2012) can be followed below.

Molecules are shown by their SMILES. In all, about 350,000 compounds went through this assay and about 6,000 (1.7%) were called active. Not shown: some 5% with an inconclusive outcome. The sample holds actives, similar compounds and a random draw of the others, so the mix is not that of the screen. Unmarked numbers belong to inactive results. Cut-off read from the data, not from the text of the source: active = CPE inhibition above about 20% (passing the limit was not always enough); inconclusive = no clear call, values can overlap the other calls; tested in BHK-21 cells.

The test is described as follows: inhibitors of DENV2 cytopathic effect, primary screen, cell-based, plate reader, single concentration (AID 651640).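 Note: 0% = median of neutral control wells and 100% = median of positive control wells.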 Conditions: DENV2-infected cells, cytopathic effect rescue, at 9.99 µM, active compounds read high. A general note: Damage to the host cells serves as the signal in cytopathic effect assays.
Consider `O=C(/C=C/c1ccc2c(c1)OCCO2)c1ccc(O)cc1`, for which the CPE inhibition is -0.309%.
As for `C[C@@H]1CCCCO[C@@H](CN(C)S(=O)(=O)c2cn(C)cn2)[C@H](C)CN([C@H](C)CO)C(=O)c2cc(NS(=O)(=O)c3ccc(Cl)cc3)ccc2O1`, the CPE inhibition is 3.2%.
Consider `O=C(C[C@@H]1C[C@H]2c3cc(NC(=O)NC4CCCCC4)ccc3O[C@H]2[C@H](CO)O1)NCc1ccncc1`, for which the CPE inhibition is -3.13%.
Take `Cc1cc(C)cc(NC(=O)NC2CCN(CC(=O)Nc3cccc(Cl)c3C)CC2)c1`: the CPE inhibition was -4.01%.
Consider `C/C=C/c1ccc([C@@H]2[C@H](CO)N(CCC(F)(F)F)C23CN(C(=O)CC)C3)cc1`, for which the CPE inhibition was 8.21%.
With `CCCN(C)C[C@@H]1Oc2ncc(-c3ccccc3F)cc2C(=O)N([C@@H](C)CO)C[C@@H]1C`, the CPE inhibition was 38.8% (active).
Consider `C[C@H](CO)N1C[C@H](C)[C@H](CN(C)C(=O)Nc2ccc(F)cc2)Oc2c(NC(=O)c3cnccn3)cccc2C1=O`, for which the CPE inhibition is 29.3% (active).
With `COc1ccc(NC(=O)Nc2ccc3c(c2)C(=O)N([C@@H](C)CO)C[C@H](C)[C@@H](CN(C)C(=O)Nc2cccc4ccccc24)OCCCC[C@@H](C)O3)cc1`, the CPE inhibition is -3.89%.
Next, `CC(C)NC(=O)N[C@H]1CC[C@H](CC(=O)NC2Cc3ccccc3C2)O[C@H]1CO`: -2.08%.
Take `CCOc1ncccc1C(=O)NNC(=O)c1cccc(S(=O)(=O)Nc2ccccc2OC)c1`: the CPE inhibition is 23.7% (active).
With `CCCc1cn(CC[C@@H]2CC[C@@H](NS(=O)(=O)c3ccccc3Cl)[C@@H](CO)O2)nn1`, the CPE inhibition is -1.78%.
In the case of `C[C@@H]1CCCCO[C@@H](CN(C)C(=O)CCC(F)(F)F)[C@H](C)CN([C@@H](C)CO)C(=O)c2cc(NC(=O)CCCN(C)C)ccc2O1`, the CPE inhibition is 3.1%.
The figure for `COc1ccc(-c2cn(CC[C@@H]3CC[C@@H](NC(=O)CCN4CCCCC4)[C@@H](CO)O3)nn2)cc1` is -1.31%; for `CCN(Cc1ccccc1)C(=O)CN1C(=S)NC(C)(C)CC1C` (stereo not given) it is 65.7% (active).
`Cc1noc(C)c1NC(=O)N(C)C[C@H]1OCCCC[C@@H](C)Oc2ccc(NC(=O)NC(C)C)cc2C(=O)N([C@@H](C)CO)C[C@H]1C`: the CPE inhibition was 18%.
On to `CC(=O)Nc1ccc2c(c1)C(=O)N(C)[C@@H]1CC[C@@H](CC(=O)NCC3CCCCC3)O[C@@H]1CO2`, for which the CPE inhibition was -1.94%.
For the compound `COc1ccccc1CN1CC[C@@H]2[C@@H](CO)Nc3ccc(C#Cc4ccccc4)cc3[C@@H]21`, the CPE inhibition was -32.6%.
Consider `O=c1[nH]c(-c2ccccc2)cn1C1CCN(Cc2ccc(-c3nc4ccc(F)cc4nc3-c3ccccc3)cc2)CC1`, for which the CPE inhibition was 33.2% (active).
For `C[C@H]1CN([C@@H](C)CO)C(=O)c2cccc(NC(=O)Nc3ccc(C(F)(F)F)cc3)c2O[C@H]1CN(C)CC1CCCCC1`, the CPE inhibition was -8.84%.
The figure for `COc1ccccc1CC1(C)C(=O)Nc2ccc(OC(F)(F)F)cc21` (stereo not given) is 0.818%; for `Cc1noc(C)c1S(=O)(=O)N(C)C[C@@H]1OCCCC[C@H](C)Oc2ccc(NC(=O)NC(C)C)cc2C(=O)N([C@H](C)CO)C[C@@H]1C` it is 51.8% (active).
Regarding `O=C(CSc1nc2ccccc2c(=O)n1-c1ccccc1F)N1CCOCC1`, the CPE inhibition is 3.85%.
`CCN(CC(=O)NCc1cccs1)C(=O)/C=C/c1ccc(C)cc1`: the CPE inhibition was 13.7%.
Regarding `CO[C@@H]1CN(C)C(=O)c2cc(NS(=O)(=O)c3cn(C)cn3)ccc2OC[C@@H](C)N(CCC(F)(F)F)C[C@H]1C`, the CPE inhibition was -9.32%.
Regarding `CC(C)NC(=O)N1CCCCN2[C@H](CO)[C@@H](c3ccc(Br)cc3)[C@H]2C1`, the CPE inhibition is -4.94%.
Regarding `CC(=O)N[C@H]1CC[C@H](CCNC(=O)C2CC2)O[C@H]1CO`, the CPE inhibition is -5.24%.
Turning to `Cc1cccc([C@H]2[C@@H]3C=CC[C@@H](C)[C@@H]3C(=O)N2Cc2ccccc2)c1`, the CPE inhibition is -1.21%.
The figure for `COc1ccc(NC(=O)Nc2ccc3c(c2)CC(=O)N([C@@H](C)CO)C[C@@H](C)[C@@H](CN(C)Cc2ccc(C(F)(F)F)cc2)O3)cc1` is -24.3%; for `COCCn1c(SCC(=O)Nc2cc(Cl)ccc2OC)nc2c(c1=O)SC(C)C2` (stereo not given) it is 1.59%.
`COc1ccc(S(=O)(=O)N2C[C@H]3CON(C)[C@H]3C[C@H]2c2cccc(Br)c2)cc1`: the CPE inhibition was -6.66%.
Consider `COc1ccc(/C=C/C(=O)OCC(=O)NCc2cccs2)cc1OC`, for which the CPE inhibition was -0.984%.
With `CN(C)CC(=O)N1CCCCN2[C@@H](CO)[C@H](c3ccc(-c4cccnc4)cc3)[C@@H]2C1`, the CPE inhibition is 33.3% (active).
Turning to `O=C(C[C@H]1C[C@H]2c3cc(NC(=O)Cc4ccncc4)ccc3O[C@H]2[C@@H](CO)O1)NCc1cccc(F)c1`, the CPE inhibition was -1.57%.
With `COc1cccc(S(=O)(=O)N(C)C[C@@H]2Oc3cc(C4=CCCCC4)ccc3S(=O)(=O)N([C@H](C)CO)C[C@H]2C)c1`, the CPE inhibition was 2.02%.
For `CCS(=O)(=O)N1CC2(CN(Cc3ccccc3)[C@@H](CO)c3c2c2ccc(OC)cc2n3C)C1`, the CPE inhibition is 6.33%.
Next, `Cc1ccccc1NC(=O)Cc1nc(COC(=O)CNC(=O)c2ccc(Cl)cc2Cl)cs1`: -7.77%.
For the compound `C/C=C/c1cnc2c(c1)C(=O)N([C@H](C)CO)C[C@H](C)[C@@H](CN(C)C(=O)Nc1ccc(C(F)(F)F)cc1)O2`, the CPE inhibition was -8.88%.
